Active and inactive are the calls of the source. The calls were made as follows: active = hit-call score of the fitted dose curve at least 0.9, where 1 is the maximum; inactive = score below 0.9.

The nature of assay [1]: ATG_M_61_CIS: Attagene CIS-FACTORIAL HepG2 Assay for M61 Transcription Factor (Internal Marker) (AID 2282937). As to conditions: HepG2 Attagene CIS-FACTORIAL M61 internal marker reporter; actives raise or lower the signal. Summed up:
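Fluorescence from labelled cDNA fragments, separated by capillary electrophoresis, quantifies reporter induction. HepG2 cells bearing transiently transfected cis-promoter MRTUs were incubated with test chemical for 24 h; DMSO defined baseline for gain/loss fitting.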

Assay [2] is described as follows: ATG_EGR_CIS: Attagene CIS-FACTORIAL HepG2 Assay for human Early Growth Response 1 (EGR1) (AID 2282938). As to conditions: HepG2 Attagene CIS-FACTORIAL EGR reporter mRNA; actives raise or lower the signal. The method in brief:
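Cell-based multiplex transcription assay: HepG2 carrying transfected cis-element reporter units, 24 h chemical treatment. Fluorescence from capillary electrophoresis of RT-PCR products gives mRNA levels; fitting is bidirectional relative to DMSO.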

A short description of assay [3]: ATG_M_19_CIS: Attagene CIS-FACTORIAL HepG2 Assay for M19 Transcription Factor (Internal Marker) (AID 2282939). As to conditions: HepG2 Attagene CIS-FACTORIAL M19 internal marker reporter; actives raise or lower the signal. The method in brief: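 Signals come from fluorescence of labelled reporter-specific PCR fragments resolved by capillary electrophoresis, following 24 h treatment of HepG2 cells transfected with cis-promoter reporter units; activity was fitted in both directions relative to DMSO.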

Assay [4] is described as follows: ATG_ERE_CIS: Attagene CIS-FACTORIAL HepG2 Assay for Estrogen Response Element (ERE) (AID 2282940). The following applies: HepG2 ERE cis-reporter, Attagene RNA transcript; actives raise or lower the signal. The method in brief: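 Fluorescence of capillary-separated, FAM-labelled reporter cDNA fragments indicates reporter mRNA levels in HepG2 cells exposed to chemicals for 24 h. Transient transfection with cis-regulated units; data fitted in both directions against DMSO.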

Assay [5] has as its target Hepatocyte nuclear factor 3-beta (Homo sapiens) (UniProt Q9Y261). The experiment in a line: ATG_FoxA2_CIS: Attagene CIS-FACTORIAL HepG2 Assay for human Forkhead box A2 (FOXA2) (AID 2282942). As to conditions: HepG2 cis-reporter transcription factor activity, 24 h; actives raise or lower the signal. Summed up:
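In transiently transfected human HepG2 cells, promoter-driven reporter mRNA levels after 24 h chemical exposure are determined via RT-PCR with capillary electrophoresis. DMSO serves as baseline for bidirectional fitting.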

The nature of assay [6]: ATG_GATA_CIS: Attagene CIS-FACTORIAL HepG2 Assay for human GATA Binding Protein (AID 2282944). The following applies: HepG2 GATA cis-element reporter, Attagene multiplex mRNA; actives raise or lower the signal. Summed up: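 After transfecting HepG2 cells with multiple cis-regulated reporter units, chemicals are dosed for 24 h; isolated RNA undergoes RT-PCR and fluorescent labeling before capillary electrophoresis, with activity expressed against DMSO.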

Assay [7] can be described thus: ATG_GLI_CIS: Attagene CIS-FACTORIAL HepG2 Assay for human Zinc Finger Protein GLI1 (AID 2282945). As to conditions: HepG2, Attagene cis-factorial reporter mRNA, GLI element; actives raise or lower the signal. Summed up: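 Transiently transfected HepG2 cells report endogenous transcription factor activity via cis-element-driven reporter units. After 24 h compound exposure, reporter mRNA was measured by RT-PCR with capillary electrophoresis; bidirectional fitting against DMSO baseline.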

The nature of assay [8]: ATG_GRE_CIS: Attagene CIS-FACTORIAL HepG2 Assay for human Glucocorticoid Response Elements (GRE) (AID 2282947). As to conditions: HepG2 GRE cis-reporter, Attagene multiplex mRNA; actives raise or lower the signal. The method in brief: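 Transiently transfected HepG2 cells carrying GRE cis-reporter units (endogenous TF activity) dosed 24 h; reporter mRNA quantified by RT-PCR, 6-FAM labelling, HpaI digestion and capillary electrophoresis. Bidirectional fit versus DMSO baseline.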

Assay [9] is described as follows: ATG_ISRE_CIS: Attagene CIS-FACTORIAL HepG2 Assay for human Interferon Regulatory Factor 1 (IRF1) binding to an Interferon-Stimulated Response Element (ISRE) (AID 2282948). The following applies: HepG2 ISRE cis-reporter (Attagene), mRNA transcription readout; actives raise or lower the signal. The method in brief:
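HepG2 cells transiently transfected with multiplexed cis-promoter reporter units; after 24 h compound exposure, reporter mRNA quantified by RT-PCR, FAM labelling, HpaI digestion and capillary electrophoresis. Bidirectional fit versus DMSO baseline.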

A short description of assay [10]: ATG_M_32_CIS: Attagene CIS-FACTORIAL HepG2 Assay for M32 Transcription Factor (Internal Marker) (AID 2282949).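 Also: background control marker of the multiplexed CIS panel rather than a real target.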 As to conditions: HepG2 Attagene cis-factorial M32 reporter, mRNA; actives raise or lower the signal. Summed up:
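HepG2 cells transiently transfected with multiplexed cis-regulated reporter units, dosed 24 h. Reporter mRNA quantified by RT-PCR, 6-FAM labelling, HpaI digestion and capillary electrophoresis; bidirectional fit vs DMSO.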

Assay [11] in a line: ATG_M_06_CIS: Attagene CIS-FACTORIAL HepG2 Assay for M06 Transcription Factor (Internal Marker) (AID 2282950). The following applies: HepG2 Attagene CIS-FACTORIAL M06 internal marker reporter; actives raise or lower the signal. The method in brief: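 HepG2 liver cells, 24 h exposure. Reporter transcripts from transfected cis-element constructs quantified by RT-PCR/capillary electrophoresis fluorescence. Bidirectional curve fit against DMSO.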

The target in assay [12] is Hypoxia-inducible factor 1-alpha (Homo sapiens) (UniProt Q16665). The experiment in a line: ATG_HIF1a_CIS: Attagene CIS-FACTORIAL HepG2 Assay for human Hypoxia Inducible Factor 1 (HIF1A) (AID 2282951). The following applies: HepG2 Attagene cis-factorial HIF1a reporter transcription; actives raise or lower the signal. Summed up:
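In this multiplexed cell assay, HepG2 cells bearing transfected cis reporters are dosed for 24 h and reporter mRNA is read by RT-PCR plus capillary electrophoresis; signal increases and decreases are both scored against DMSO.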

Assay [13] has as its target Hepatocyte nuclear factor 6 (Homo sapiens) (UniProt Q9UBC0). The experiment in a line: ATG_HNF6_CIS: Attagene CIS-FACTORIAL HepG2 Assay for human Hepatocyte Nuclear Factor 6 (HNF6) (AID 2282952). The following applies: HepG2 Attagene cis-factorial HNF6 reporter transcription; actives raise or lower the signal. Summed up:
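Multiplexed mRNA reporter assay in transfected HepG2; 24 h dosing; RT-PCR plus capillary electrophoresis fluorescence; DMSO-referenced bidirectional curve fitting.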

Assay [14] has as its target Heat shock factor protein 1 (Homo sapiens) (UniProt Q00613). Nature of the assay: ATG_HSE_CIS: Attagene CIS-FACTORIAL HepG2 Assay for human Heat Shock Transcription Factor 1 (HSE) (AID 2282953). As to conditions: HepG2 HSE cis-reporter, Attagene RNA transcription; actives raise or lower the signal. The method in brief: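 Endogenous transcription factor activity captured via cis-promoter reporter units transfected into HepG2; treatment lasted 24 h. Fluorescence intensity of reporter fragments analysed with bidirectional curve fitting, DMSO baseline.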

The nature of assay [15]: ATG_MRE_CIS: Attagene CIS-FACTORIAL HepG2 Assay for human Metal Responsive Element (MRE) (AID 2282954). The following applies: HepG2 MRE cis-reporter transcription, Attagene multiplex; actives raise or lower the signal. The method in brief: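 HepG2 cells transiently transfected with cis-element-driven reporter units; mRNA measured 24 h after dosing. Reporter transcripts quantified by RT-PCR, FAM labelling, HpaI digestion and capillary electrophoresis; bidirectional fit versus DMSO.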

The nature of assay [16]: ATG_PBREM_CIS: Attagene CIS-FACTORIAL HepG2 Assay for human Phenobarbital-responsive Enhancer Module (PBREM) (AID 2282955). As to conditions: HepG2 PBREM cis-reporter, Attagene multiplexed transcription; actives raise or lower the signal. Summed up:
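After a 24 h incubation with test chemical, transfected HepG2 cells yield total RNA; reporter-specific RT-PCR products are fluorescently labelled, HpaI-digested and resolved by capillary electrophoresis against ROX size standards.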

The target in assay [17] is Paired box protein Pax-6 (Homo sapiens) (UniProt P26367). Nature of the assay: ATG_Pax6_CIS: Attagene CIS-FACTORIAL HepG2 Assay for human Paired Box 6 (PAX6) (AID 2282956). The following applies: HepG2 CIS-FACTORIAL PAX6 reporter transcription, RNA readout; actives raise or lower the signal. Summed up:
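HepG2 cells transiently transfected with multiplexed cis-promoter reporter units (endogenous TF activity) were dosed for 24 h. Reporter mRNA was quantified by RT-PCR, 6-FAM labeling, HpaI digestion and capillary electrophoresis; bidirectional fitting versus DMSO baseline.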

Assay [18] in a line: ATG_Ets_CIS: Attagene CIS-FACTORIAL HepG2 Assay for human Erythroblast Transformation Specific (ETS) (AID 2282941). As to conditions: HepG2 ETS cis-reporter transcription, actives raise or lower the signal. The method in brief:
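HepG2 cells transiently transfected with cis-promoter reporter transcription units were dosed for 24 h; reporter mRNA was measured by RT-PCR, 6-FAM primer extension, HpaI digestion and capillary electrophoresis, with bidirectional fitting against DMSO baseline.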

The nature of assay [19]: ATG_FoxO_CIS: Attagene CIS-FACTORIAL HepG2 Assay for human Forkhead box O (FoxO) (AID 2282943). The following applies: HepG2 Attagene cis-reporter, FoxO element, mRNA; actives raise or lower the signal. The method in brief:
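Read-out: fluorescence of 6-FAM-labelled reporter cDNA fragments resolved by capillary electrophoresis. Transiently transfected HepG2 cells were dosed for 24 h; activity fitted in both directions relative to DMSO controls.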

For assay [20], the target named is Bile acid receptor (Homo sapiens) (UniProt Q96RI1). Nature of the assay: ATG_IR1_CIS: Attagene CIS-FACTORIAL HepG2 Assay for human Nuclear Receptor Subfamily 1 Group H Member 4 (NR1H4), IR1 submotif (AID 2282946). As to conditions: IR1 reporter transcription, actives raise or lower the signal. Summed up: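 HepG2 cells transiently transfected with multiple cis-promoter-driven reporter units to measure endogenous transcription factor activity; 24 h exposure. Reporter mRNA read by RT-PCR, FAM labelling, HpaI digestion and capillary electrophoresis. Bidirectional fit versus DMSO.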
Chain of Bile acid receptor (Homo sapiens) (Q96RI1 whole entry, looked up): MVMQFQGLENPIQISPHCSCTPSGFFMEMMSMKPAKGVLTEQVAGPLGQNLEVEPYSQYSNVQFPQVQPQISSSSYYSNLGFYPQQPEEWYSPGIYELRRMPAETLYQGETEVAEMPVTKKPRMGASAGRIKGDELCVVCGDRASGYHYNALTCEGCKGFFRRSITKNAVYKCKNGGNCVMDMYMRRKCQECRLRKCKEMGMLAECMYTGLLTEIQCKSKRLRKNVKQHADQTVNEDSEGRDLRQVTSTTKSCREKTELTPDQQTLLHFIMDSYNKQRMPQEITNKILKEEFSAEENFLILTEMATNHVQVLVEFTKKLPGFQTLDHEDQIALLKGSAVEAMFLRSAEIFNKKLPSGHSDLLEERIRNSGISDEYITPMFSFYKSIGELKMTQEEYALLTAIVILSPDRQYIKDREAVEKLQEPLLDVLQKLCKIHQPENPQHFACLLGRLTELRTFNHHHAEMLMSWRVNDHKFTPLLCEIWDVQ

Chain of Hypoxia-inducible factor 1-alpha (Homo sapiens) (Q16665 whole entry, looked up): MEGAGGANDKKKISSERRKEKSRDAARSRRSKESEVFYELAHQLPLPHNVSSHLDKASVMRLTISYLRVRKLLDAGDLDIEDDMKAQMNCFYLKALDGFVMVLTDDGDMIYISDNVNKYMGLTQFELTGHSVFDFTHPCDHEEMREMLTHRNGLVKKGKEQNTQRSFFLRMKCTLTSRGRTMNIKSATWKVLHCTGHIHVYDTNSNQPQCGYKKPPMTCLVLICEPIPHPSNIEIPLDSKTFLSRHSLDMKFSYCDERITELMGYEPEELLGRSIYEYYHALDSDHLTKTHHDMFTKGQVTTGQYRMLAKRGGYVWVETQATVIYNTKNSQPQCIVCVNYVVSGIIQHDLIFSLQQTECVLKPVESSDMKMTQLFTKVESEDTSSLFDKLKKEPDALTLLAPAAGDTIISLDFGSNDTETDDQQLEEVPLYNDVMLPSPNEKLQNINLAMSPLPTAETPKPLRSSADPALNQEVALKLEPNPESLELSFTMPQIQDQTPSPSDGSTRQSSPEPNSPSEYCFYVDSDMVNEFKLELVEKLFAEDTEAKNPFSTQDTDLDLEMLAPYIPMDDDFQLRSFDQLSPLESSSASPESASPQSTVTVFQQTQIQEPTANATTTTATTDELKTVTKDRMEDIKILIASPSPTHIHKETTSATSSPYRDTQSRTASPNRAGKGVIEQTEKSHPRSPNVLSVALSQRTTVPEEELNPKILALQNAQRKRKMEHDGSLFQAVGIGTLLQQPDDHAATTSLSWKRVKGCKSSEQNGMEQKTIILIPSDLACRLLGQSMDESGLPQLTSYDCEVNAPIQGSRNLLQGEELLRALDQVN
Chain of Paired box protein Pax-6 (Homo sapiens) (P26367 whole entry, looked up): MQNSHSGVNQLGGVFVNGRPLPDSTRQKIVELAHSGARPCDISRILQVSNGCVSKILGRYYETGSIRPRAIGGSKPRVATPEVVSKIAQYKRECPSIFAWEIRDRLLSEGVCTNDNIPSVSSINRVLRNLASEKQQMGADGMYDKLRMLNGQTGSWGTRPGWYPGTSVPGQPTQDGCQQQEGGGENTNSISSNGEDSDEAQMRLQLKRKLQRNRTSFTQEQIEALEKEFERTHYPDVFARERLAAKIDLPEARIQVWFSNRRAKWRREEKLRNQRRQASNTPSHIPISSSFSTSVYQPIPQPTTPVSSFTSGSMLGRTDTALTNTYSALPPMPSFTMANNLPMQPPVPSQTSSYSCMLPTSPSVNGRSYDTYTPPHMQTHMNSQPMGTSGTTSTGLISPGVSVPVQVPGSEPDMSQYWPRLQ
Chain of Hepatocyte nuclear factor 6 (Homo sapiens) (Q9UBC0 whole entry, looked up): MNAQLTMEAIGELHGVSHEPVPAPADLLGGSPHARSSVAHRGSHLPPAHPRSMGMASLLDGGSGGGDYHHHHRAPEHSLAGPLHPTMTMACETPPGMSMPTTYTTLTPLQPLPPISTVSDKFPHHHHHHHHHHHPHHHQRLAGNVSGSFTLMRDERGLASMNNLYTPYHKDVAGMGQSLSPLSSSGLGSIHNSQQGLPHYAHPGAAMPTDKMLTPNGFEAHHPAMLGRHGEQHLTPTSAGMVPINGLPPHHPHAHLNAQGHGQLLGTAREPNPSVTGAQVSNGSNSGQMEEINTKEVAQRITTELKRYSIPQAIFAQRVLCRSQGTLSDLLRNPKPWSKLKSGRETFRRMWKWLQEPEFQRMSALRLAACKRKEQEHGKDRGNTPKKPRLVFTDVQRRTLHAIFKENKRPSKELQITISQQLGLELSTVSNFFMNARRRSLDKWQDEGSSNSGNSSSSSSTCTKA
Chain of Heat shock factor protein 1 (Homo sapiens) (Q00613 whole entry, looked up, the tested form may be a part): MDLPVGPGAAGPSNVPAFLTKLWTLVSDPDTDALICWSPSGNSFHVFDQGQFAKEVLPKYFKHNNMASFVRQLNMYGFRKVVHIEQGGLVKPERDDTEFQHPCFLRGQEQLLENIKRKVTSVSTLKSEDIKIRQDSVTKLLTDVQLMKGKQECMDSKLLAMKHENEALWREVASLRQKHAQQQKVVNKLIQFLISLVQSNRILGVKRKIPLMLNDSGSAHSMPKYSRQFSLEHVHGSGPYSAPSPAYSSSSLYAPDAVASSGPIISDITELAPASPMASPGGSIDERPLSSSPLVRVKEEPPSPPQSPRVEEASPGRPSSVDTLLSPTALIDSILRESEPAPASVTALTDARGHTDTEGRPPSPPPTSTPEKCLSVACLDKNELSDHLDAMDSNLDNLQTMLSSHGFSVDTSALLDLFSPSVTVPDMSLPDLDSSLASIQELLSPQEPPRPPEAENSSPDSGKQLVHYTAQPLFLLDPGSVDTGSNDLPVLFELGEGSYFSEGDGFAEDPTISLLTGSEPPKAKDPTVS
Chain of Hepatocyte nuclear factor 3-beta (Homo sapiens) (Q9Y261 whole entry, looked up): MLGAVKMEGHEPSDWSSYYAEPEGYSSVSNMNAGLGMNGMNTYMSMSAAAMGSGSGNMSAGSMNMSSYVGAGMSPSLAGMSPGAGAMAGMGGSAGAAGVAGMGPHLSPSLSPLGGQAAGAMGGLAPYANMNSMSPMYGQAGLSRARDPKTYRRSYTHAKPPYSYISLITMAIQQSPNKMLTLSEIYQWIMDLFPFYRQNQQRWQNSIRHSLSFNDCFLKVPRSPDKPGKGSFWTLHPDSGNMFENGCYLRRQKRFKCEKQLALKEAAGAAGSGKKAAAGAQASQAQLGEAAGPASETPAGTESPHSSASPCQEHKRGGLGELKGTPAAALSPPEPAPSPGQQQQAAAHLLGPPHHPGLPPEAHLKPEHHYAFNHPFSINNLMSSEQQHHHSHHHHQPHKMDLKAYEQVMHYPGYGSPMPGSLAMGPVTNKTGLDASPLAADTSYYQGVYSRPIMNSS

In the case of `C=CCCl`, the result in assay [1], in assay [2], in assay [3], in assay [4], in assay [5] and in [6] was inactive. Moreover, the call in assay [7], in assay [8], in assay [9], in assay [10], in assay [11] and in [12] was inactive. Also, the molecule was called inactive in assay [13], in assay [14], in assay [15], in assay [16] and in [17].

On to `CN(N=O)C(N)=O`, for which the molecule was called inactive in [1], in assay [2], in [3], in assay [18], in [5] and in [19]. In addition, the call in assay [6], in assay [7], in assay [20], in assay [8], in assay [9] and in assay [10] was inactive. The result in assay [11], in assay [12], in assay [13], in assay [14], in assay [15] and in assay [16] was inactive. The outcome in assay [17] was inactive.

What is called AC50 is the concentration giving half of the maximal activity seen. With `NNCCO`, the call in assay [1], in assay [2], in assay [3], in assay [5], in [19] and in assay [6] was inactive. Besides, the molecule was called inactive in assay [7], in assay [20], in assay [9], in assay [10], in assay [11] and in assay [12]. Further, the molecule was classed as inactive in assay [13], in [14], in assay [15] and in assay [17]. Further, the AC50 in assay [4] is 25.4 µM (active).

As to `NC(=O)CCl`, the molecule was called inactive in assay [1], in assay [2], in [3], in [4], in assay [5] and in [6]. Also, the molecule was called inactive in assay [7], in assay [20], in assay [8], in assay [9], in assay [10] and in assay [11]. The call in assay [12], in assay [13], in assay [15], in [16] and in assay [17] was inactive.

On to `O=C(O)COc1cc(Cl)c(Cl)cc1Cl`, for which the result in assay [1], in assay [2], in assay [3], in assay [18], in assay [5] and in assay [19] was inactive. Also, the result in [6], in [7], in assay [20], in assay [8], in assay [9] and in assay [10] was inactive. The call in [12], in assay [13], in assay [14], in [15] and in [17] was inactive.

As for `Oc1cc(Cl)c(Cl)cc1Cl`, the molecule was classed as inactive in assay [1], in assay [3], in assay [18], in assay [5], in assay [19] and in assay [6]. Further, the result in [7], in [10], in assay [11], in assay [12] and in [13] was inactive. In addition, the AC50 in [2] was 66.6 µM (active); in assay [15] it was 63 µM (active); in assay [17] it was 54 µM (active).

As for `Clc1cccc(Cl)c1`, the molecule was classed as inactive in assay [1], in assay [2], in [3], in assay [18], in assay [5] and in [19]. Further, the molecule was classed as inactive in assay [7], in assay [8], in assay [9], in assay [10], in assay [11] and in [12]. The molecule was classed as inactive in assay [13], in [14], in assay [15], in [16] and in assay [17].

Take `CCCCCCCCCCCCc1cccc(S(=O)(=O)O)c1`: the molecule was classed as inactive in assay [1], in [2], in assay [3], in assay [18], in assay [5] and in [19]. The result in assay [6], in assay [7], in assay [8], in assay [9], in assay [10] and in [11] was inactive. Besides, the call in assay [12], in assay [13], in assay [15], in assay [16] and in assay [17] was inactive.
